From PubChem
HCMV inh: human cytomegalovirus inhibition | HFF cells, HCMV-luciferase reporter, 72 h; active compounds read low | activity change, negative = inhibition, % at 57.5 µM | 410,000 compounds, 4.5% hits | AID 1259415; in the data active = activity change below about -60%; inconclusive = no clear call, values can overlap the other calls; inactive = above about -39%
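Two-dose cell screen: HFF monolayers treated with compounds and infected with luciferase-expressing HCMV at 1 PFU/cell, 72 h at 37C, then lysed for luciferase measurement.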
FBPA Giardia inh: inhibitors of Giardia lamblia fructose-1,6-bisphosphate aldolase | A8B2U2 | purified Giardia FBPA | Potency, µM (series often up to 59.6 µM), for the others: at the highest dose activity, negative = inhibition, most hits filed as inhibitors | 290,000 compounds, 0.71% hits; also: potency is read from the fitted curve at half-maximal effect; nearly all actives have a fitted effect of over 55% in size
Target sequence (A8B2U2 whole entry, looked up): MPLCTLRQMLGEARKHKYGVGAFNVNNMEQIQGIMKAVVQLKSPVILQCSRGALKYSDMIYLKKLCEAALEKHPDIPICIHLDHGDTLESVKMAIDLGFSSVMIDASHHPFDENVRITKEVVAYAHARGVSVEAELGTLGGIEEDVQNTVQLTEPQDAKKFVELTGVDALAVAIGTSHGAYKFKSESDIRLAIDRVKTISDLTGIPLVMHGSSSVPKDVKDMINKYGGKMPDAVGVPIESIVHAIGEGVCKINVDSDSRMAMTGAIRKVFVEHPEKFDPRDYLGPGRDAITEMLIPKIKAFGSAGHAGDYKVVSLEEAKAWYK
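40 nM FBPA preincubated 10 min at RT with compound (up to 57.5 uM final), then substrate plus GAPDH/TPI/NAD/arsenate coupling and diaphorase/resazurin added. Fluorescence read after 20 min at RT, 525/598 nm.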
Pf growth 48h: P. falciparum growth inhibition at 48 hours (one generation). P. falciparum luciferase growth in erythrocytes, 48 h. Potency, µM (highest dose often 28.7 µM), for inactives: at the top dose activity change, negative = inhibition, usual class: inhibitors. 310,000 compounds, 5.9% hits; also: potency is read from the fitted curve at half-maximal effect
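Luminescence readout; reporter = integrated firefly luciferase in P. falciparum. RBC culture at 2% hematocrit, 0.1% parasitemia final, 37 C/5% CO2; decreased signal taken as growth inhibition.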
Pf growth 96h: inhibits malaria parasite growth, 96 h. 320,000 compounds, 6.9% hits. AID 504834. Potency, µM (series often up to 28.7 µM), for the others: at the top dose activity change, negative = inhibition, hits mostly inhibitors. P. falciparum luciferase reporter growth, 96 h; also: potency is read from the fitted curve at half-maximal effect
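Cell-based qHTS: luciferase-tagged P. falciparum in erythrocytes (2% hematocrit, 0.05% parasitemia final) incubated with compounds for 96 hours, 37 C, 5% CO2; luciferase detection reagent then added and luminescence measured.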
Sm TGR block: S. mansoni TGR enzyme inhibition; Potency, µM (highest dose often 114 µM), inactives show at the top dose activity change, negative = inhibition, actives largely listed as inhibitors; 360,000 compounds, 3% hits; Q962Y6; purified TGR, DTNB reduction, TNB absorbance 405 nm; also: potency is read from the fitted curve at half-maximal effect; nearly all actives have a fitted effect of over 60% in size
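First, TGR (20 nM dispensed) and NADPH were mixed with compound. Second, a 15 min room-temperature incubation followed. Third, further NADPH and then DTNB were added to start the reaction. Finally, TNB absorbance was monitored kinetically.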
* marks the source's active call; other numbers are inactive results; ? = inconclusive; / = no result given; ! = a repeat was not active; [ ] = dose if it differs, or a comment. An excerpt weighted towards active compounds, which were near 14% of everything screened. Unless noted, calls follow the shape of the dose curve; as a rule, active = well fitted curve in the direction sought with a large enough effect; inconclusive = small, poorly fitted or top-dose-only effect, or another doubt; inactive = no such curve, though single readings can be large; an effect the other way counts as inactive or inconclusive. % is scaled to controls: 0 for no effect and ±100 for the full control effect.

SMILES | HCMV inh | FBPA Giardia inh | Pf growth 48h | Pf growth 96h | Sm TGR block
CC(=O)Nc1ccc(C(=O)NNC(=O)c2cccs2)cc1 | -67* | 5% | 33% | ? | -21%
COc1ccc(NC(=O)c2sc3nc(C)nc(N4CCN(c5ccccn5)CC4)c3c2C)cc1Cl | -38 | 5% | 1.9µM* | -23% | 0%
COc1cc(C(CC(=O)NCc2ccccc2)N2Cc3ccccc3C2=O)cc(OC)c1OC (centres undefined) | 10 | / | / | / | 7%
C[C@@H]1CN([C@H](C)CO)C(=O)CCCn2nncc2CO[C@@H]1CN(C)C(=O)C1CC1 | 10 | / | / | / | /
COc1ccccc1N1CCN(CC(=O)c2c[nH]c3ccccc23)CC1 | 18 | 0% | ? | ? | -19%
COc1ccc(Nc2nc(NC(C)(C)C)nc(N3CCOCC3)n2)c(OC)c1 | -61* | -8% | ? | 21% | /
CCOc1ccc(CN(C)C(=O)[C@H](C)NC(=O)c2ccco2)cc1OC | -24 | / | 20% | 7% | 7%
CCN(Cc1nc2ccccc2c(=O)[nH]1)C(=O)C1CC(=O)N(c2cccc3ccccc23)C1 (centres undefined) | 2 | / | 10µM* | ? | -17%
Cc1ccc(S(=O)(=O)Oc2ccc(C3C4=C(CCCC4=O)N(CCC(=O)O)C4=C3C(=O)CCC4)cc2Cl)cc1 | 24 | 7% | 3.3µM* | 3.3µM* | 0%
Cc1nn(CCc2n[nH]c(=S)n2-c2cccc(Cl)c2)c(C)c1[N+](=O)[O-] | 31 | -5% | / | 10% | -3%
Cn1c(-c2ccccc2)cc2ccccc21 | 16 | 0% | 22% | 24% | 5%
CCOC(=O)C(/C(N)=N/C(=O)Nc1ccccc1)=C(\C)O | 3 | -4% | -5% | 9.3µM* | -7%
Cc1cc(C)cc(-n2c3ccc(NC(=O)Cc4cccc5ccccc45)cc3c(=O)n2C)c1 | -71* | / | / | / | /
CCN(C(=O)CSc1nc2cc(C(=O)OC)ccc2c(=O)n1Cc1ccco1)c1cccc(C)c1 | -24 | 0% | 4.7µM* | -7% | 0%
CC(C)C(NS(=O)(=O)c1ccc2c(c1)oc(=O)n2C)C(=O)NCCc1ccc(Cl)cc1 (centres undefined) | 2 | / | / | / | 7%
CN(C)CCCNc1ncnc2c1cnn2Cc1ccccc1Cl | 26 | -16% | -7% | 6% | 4%
COc1ccc(C(=O)N/N=C/c2sc(=O)n(Cc3cccc(C(=O)O)c3)c2Cl)cc1 | 0 | -1% | -11% | -17% | 22µM*
COc1cccc(NC(CNS(=O)(=O)c2ccc(C)cc2)c2ccccc2)c1 (centres undefined) | -22 | / | / | / | 0%
CC(=O)N1CCc2c(sc3c2c(=O)n(-c2ccccc2)c(=O)n3CC(=O)Nc2ccccc2)C1 | 52 | / | / | / | -2%
CS(=O)(=O)Nc1cccc(-c2ccc3ncnc(NCc4cccnc4)c3c2)c1 | / | 1% | / | / | /
CCCCC(CC)CN=C(N)NC(N)=NCCCCCCN=C(N)NC(N)=NCC(CC)CCCC (centres undefined) | / | 0% | 0.23µM* | 0.066µM*! | -18%
Cc1ccc(NC(=O)/C(=C\c2cccnc2)NC(=O)c2ccco2)cc1 | 35 | 2% | ? | 3.3µM* | -21%
CCN1C(=O)C2(C(C#N)=C(N)Oc3cc(C)oc(=O)c32)c2ccccc21 (centres undefined) | 40 | 0% | 8% | 32% | 8%
CC1C(=O)N(Cc2cn(CCC3OCCO3)nn2)CCS(=O)(=O)N1Cc1ccc(-c2ccccc2)cc1 (centres undefined) | -4 | / | / | / | /
Cc1ccc2nc(-c3ccc(NC(=S)NC(=O)C(C)C)cc3)sc2c1 | 92 | 0% | 134% | / | -1%
SMILES | HCMV inh | FBPA Giardia inh | Pf growth 48h | Pf growth 96h | Sm TGR block
NC(=O)c1ccc(NC(=O)COC(=O)C2COc3ccccc3O2)cc1 (centres undefined) | 3 | / | / | / | /
Cc1ccc(S(=O)(=O)c2nc(S(C)(=O)=O)sc2N2CCCCCC2)cc1 | ? | / | ? | ? | 1%
CNc1ccccc(C(=O)/C=C/c2ccccc2OC)c1=O | 39 | 11µM* | ? | ? | 2.8µM*
CC(=O)c1c2c(cc3c(N(C)C)cccc13)CC(CO)(CO)C2 | -17 | / | / | / | /
O=[N+]([O-])c1nn(-c2ccc3c(c2)OCCO3)n(O)c1=NCCCO | 16 | -1% | 24% | 42% | -2%
CCOCCCNC(=O)C1CCN(c2nc3ccc(C)cc3[nH]2)CC1 | 0 | / | / | / | 6%
COc1cc(/C=C/C(=O)N2CC(C)OC(C)C2)cc(OC)c1OC (centres undefined) | 15 | -10% | 3% | 200% | 0%
COc1ccc(Cl)cc1C(=O)Nc1ccc(NC(C)=O)cc1 | / | 5% | -10% | 35% | 3%
Nc1ccc([As](=O)(O)O)cc1 | 76 | -4% | 15µM* | 8.3µM* | 35µM*
CCCNC(=O)c1ccc(N2CCC3(CC2)CC(c2cccc(Br)c2)=NO3)c([N+](=O)[O-])c1 | ? | 7% | ? | 6.6µM* | -1%
C[C@H](CO)N1C[C@H](C)[C@@H](CN(C)Cc2ccc(Cl)c(Cl)c2)Oc2c(NS(=O)(=O)c3cccs3)cccc2C1=O | -35 | / | / | / | /
OC[C@H](S)CS | / | / | 1.5µM* | 0.6µM* | /
CC(=O)Nc1ccc(NC(=O)c2ccc(Cl)c(S(=O)(=O)N3CCc4ccccc43)c2)cc1 | -28 | / | / | / | /
CC(=O)N1CCN(c2cc(-c3ccccc3)nc3cc(-c4cccc(Cl)c4)nn23)CC1 | -89* | / | / | / | /
O=C(CSc1nc(=O)n2ccccc2n1)N1N=C(c2cccs2)CC1c1ccc(F)cc1 (centres undefined) | -14 | / | ? | ? | -4%
Cc1cc(C)n(-c2cc(N3CCN(C(=O)c4cccc(Br)c4)CC3)ccc2[N+](=O)[O-])n1 | -27 | -2% | ? | 9.3µM* | -1%
O=C(C1CCN(S(=O)(=O)c2cccc3cccnc23)CC1)N1CCN(c2ccccn2)CC1 | -12 | 0% | ? | ? | 0%
O=C(c1ccccc1-n1cccn1)N1CCc2c([nH]c3ccccc23)C1c1ccccn1 (centres undefined) | ? | -1% | ? | 4.7µM* | -2%
NNc1nc(Nc2ccccc2)nc(Nc2ccccc2)n1 | 31 | -2% | 8.3µM* | 349% | -6%
Cc1cc(NC(=O)CSc2nc3c([nH]c4ccccc43)c(=O)n2-c2ccccc2F)no1 | 40 | / | 13µM* | 13µM* | -1%
COc1ccc(CNCCC(c2ccc3c(c2)OCO3)c2ccccc2OC)cc1 (centres undefined) | -106* | / | / | / | 1%
Cc1cccc(NC(=O)CN(c2ccc(C(C)C)cc2)S(=O)(=O)c2c(C)nn(C)c2C)n1 | -25 | 1% | / | 2.9µM* | 6%
C[N+](C)(C)CCC(=O)N1C/C(=C/c2ccccc2)C(=O)/C(=C\c2ccccc2)C1 | -67* | / | / | / | /
COC(=O)c1c(NC(=O)c2ccc(C(C)(C)C)cc2)sc2c1CCC(C)C2 (centres undefined) | -1 | / | / | / | 4%
CC(C)(C)n1nnnc1C(c1ccncc1)N(Cc1ccccc1)Cc1ccco1 (centres undefined) | -23 | -19% | 13µM* | / | 0%
